Results filed as inconclusive are left out. A call without a number means that no potency is given here. A structure can be active in one record and inactive in another. Active and inactive are the calls of the source. Unless noted, calls come from the whole dose curve; as a rule, active = well fitted curve in the direction sought with a large enough effect; inconclusive = small, poorly fitted or top-dose-only effect, or another doubt; inactive = no such curve, though single readings can be large; an effect the other way counts as inactive or inconclusive.
Experiments:
[1] = Cytometric Cell-Based qHTS for Inhibitors of the mTORC1 Signaling Pathway in MEF (Tsc2-/-, p53-/-) Cells (AID 2660);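 note: Tsc2 and p53 null MEFs carrying empty vector with compound for 24 h; percent of cells above a phospho-rpS6 to PI ratio cutoff in each well; series mostly up to about 38 µM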
Procedure, shortened: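 Cells are plated, treated with compound for 24 hrs at 37 degree Celsius, then fixed, blocked and immunostained for phospho-rpS6 Ser235/236. Propidium iodide counterstain follows. Per-well % positive cells is derived from the PI-normalized phospho-S6 signal.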

[2] = High Content Imaging Cell-Based qHTS for Inhibitors of the mTORC1 Signaling Pathway in MEF (Tsc2-/-, p53-/-) Cells (AID 2666);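 note: percent of cells scored positive for phospho-rpS6 Ser235/236 immunostaining by imaging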
Procedure, shortened: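 MEF Tsc2-/- p53-/- (empty vector), DMEM/10% FBS; cpd 24 h 37 °C; PFA fix, Alexa-488 p-rpS6 S235/236 Ab, Hoechst; imaged; rapamycin-defined inhibition; % positive cells/well.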

[3] = High Content Imaging Cell-Based qHTS for Inhibitors of the mTORC1 Signaling Pathway in MEF Cells (AID 2667);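 note: Tsc2-/- p53-/- MEFs stably re-expressing wild-type Tsc2 exposed 24 h; series mostly up to about 38 µM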
Procedure, shortened: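 Read-out is the share of phospho-rpS6-positive cells per well, from Hoechst-normalized Alexa-488 Ser235/236 staining imaged on IN Cell. Cells: WT Tsc2-expressing Tsc2-/-, p53-/- MEFs exposed to compound for 24 hrs.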

[4] = Cytometry Cell-Based qHTS for Inhibitors of the mTORC1 Signaling Pathway in MEF cells (AID 2668);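 note: Tsc2-/- p53-/- mouse embryonic fibroblasts stably re-expressing wild-type Tsc2; percent cells positive for phospho-rpS6 Ser235/236 relative to propidium iodide stain; series mostly up to about 38 µM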
Procedure, shortened: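 Tsc2-/-, p53-/- MEFs re-expressing WT Tsc2; cpd 24 hrs, 37 degree Celsius; PFA fix, Alexa-488 p-rpS6 (Ser235/236) Ab 2 hrs RT, PI counterstain; Acumen 488nm scan; p-S6/PI ratio → % positive cells; PI count = viability.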

[5] = Validation screen for small molecules that induce DNA re-replication in MCF 10A normal breast cells (AID 463097); note: nearly all actives have a fitted effect of over 60% in size; note: potency is the fitted concentration of half-maximal effect
Procedure, shortened: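 Image-based qHTS: normal breast cells are incubated with compound for 48 hr, stained with Hoechst, and scanned for total nuclear fluorescence. Compounds raising the fraction of nuclei with elevated DNA content count as re-replication inducers.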

[6] = molecular target: Ubiquitin carboxyl-terminal hydrolase 2 (Homo sapiens) (UniProt O75604); test: qHTS Validation Assay for Inhibitors of Ubiquitin-specific Protease USP2a Using CHOP2 as the Reporter (AID 463106)
Chain of Ubiquitin carboxyl-terminal hydrolase 2 (Homo sapiens) (O75604 whole entry, looked up): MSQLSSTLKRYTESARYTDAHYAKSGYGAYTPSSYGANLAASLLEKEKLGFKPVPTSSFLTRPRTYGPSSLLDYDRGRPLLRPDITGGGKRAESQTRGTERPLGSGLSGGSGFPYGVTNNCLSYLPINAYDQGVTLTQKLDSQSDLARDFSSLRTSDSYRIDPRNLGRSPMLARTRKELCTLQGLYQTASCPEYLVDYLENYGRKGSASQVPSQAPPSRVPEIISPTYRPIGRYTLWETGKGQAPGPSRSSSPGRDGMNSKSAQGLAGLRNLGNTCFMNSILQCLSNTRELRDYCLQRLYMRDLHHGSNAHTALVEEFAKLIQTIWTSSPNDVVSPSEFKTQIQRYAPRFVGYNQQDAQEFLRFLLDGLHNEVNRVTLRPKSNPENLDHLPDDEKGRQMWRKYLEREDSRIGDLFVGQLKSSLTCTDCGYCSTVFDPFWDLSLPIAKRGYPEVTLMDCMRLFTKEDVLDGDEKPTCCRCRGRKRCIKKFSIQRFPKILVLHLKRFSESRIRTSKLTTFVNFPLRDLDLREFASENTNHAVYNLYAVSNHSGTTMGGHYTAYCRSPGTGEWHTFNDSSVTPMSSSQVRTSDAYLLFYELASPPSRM
Procedure, shortened: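 Fluorescence read-out at Ex 485nm/Em 531nm after 60min RT, following addition of 25nM Ub-CHOP2 plus 25nM reporter substrate to USP2 core (10nM) pretreated 30min with compound. Data normalized to NEM full inhibition; concentration-response curves fitted.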

[7] = molecular target: DNA polymerase III PolC-type (Bacillus subtilis (strain 168)) (UniProt P13267); test: qHTS Validation Assay for the Inhibitors of DNA Replication in Gram-Positive Bacteria (AID 485295);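 note: reconstituted holoenzyme with PolC plus beta clamp SSB and primase; PicoGreen fluorescence of double-stranded DNA made on primed circular M13 template; series mostly up to about 57 µM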
Procedure, shortened: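 First, compound is mixed with the reconstituted replication complex and held at room temperature. Next, circular single-stranded M13Gori with nucleotides starts synthesis. Finally, PicoGreen in EDTA halts the reaction and stains double-stranded product for fluorescence reading.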

[8] = molecular target: Tumor susceptibility gene 101 protein (Homo sapiens) (UniProt Q99816); test: qHTS Validation Assay for Iinhibitors of HIV-1 Budding by Blocking the Interaction of PTAP/TSG101 (AID 485342; calls by dose curve)
Chain of Tumor susceptibility gene 101 protein (Homo sapiens) (Q99816 whole entry, looked up, the tested form may be a part): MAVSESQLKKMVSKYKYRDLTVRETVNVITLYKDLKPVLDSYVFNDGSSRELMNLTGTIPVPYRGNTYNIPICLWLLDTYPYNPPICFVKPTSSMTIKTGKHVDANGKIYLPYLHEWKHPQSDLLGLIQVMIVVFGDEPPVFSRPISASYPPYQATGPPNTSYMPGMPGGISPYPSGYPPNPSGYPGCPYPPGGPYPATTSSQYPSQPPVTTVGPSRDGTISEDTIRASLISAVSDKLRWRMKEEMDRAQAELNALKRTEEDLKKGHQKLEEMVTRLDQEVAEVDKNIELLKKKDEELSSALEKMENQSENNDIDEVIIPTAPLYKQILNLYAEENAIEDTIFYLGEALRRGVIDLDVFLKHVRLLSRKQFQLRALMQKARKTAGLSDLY
Procedure, shortened: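 Binding of a FITC-tagged PTAP-motif peptide (50 nM) to the Tsg101 binding domain (10 uM) is monitored by fluorescence polarization. Compounds are pin-delivered before peptide addition, and incubation runs 20 min at room temperature.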

[9] = qHTS Validation Assay to Find Inhibitors of Chronic Active B-Cell Receptor Signaling (AID 485345; active = well fitted curve in the direction sought with a large enough effect in the main read-out, with a control signal flat, not every such curve was filed as active)
Procedure, shortened: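 TMD8 ABC-DLBCL cells stably carrying doxycycline-inducible IkappaBalpha–green luciferase fusion plus unfused red luciferase; compounds 46 uM to 3 nM, 4 h at 37C with doxycycline. Corrected green/red luminescence ratio normalized to 10 uM MG-132 and basal cell wells; curves fitted.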

[10] = molecular target: Beta-2 adrenergic receptor (Homo sapiens) (UniProt P07550); test: qHTS validation assay of beta-arrestin-biased ligands of beta2-adrenergic receptor (AID 485366)
Chain of Beta-2 adrenergic receptor (Homo sapiens) (P07550 whole entry, looked up): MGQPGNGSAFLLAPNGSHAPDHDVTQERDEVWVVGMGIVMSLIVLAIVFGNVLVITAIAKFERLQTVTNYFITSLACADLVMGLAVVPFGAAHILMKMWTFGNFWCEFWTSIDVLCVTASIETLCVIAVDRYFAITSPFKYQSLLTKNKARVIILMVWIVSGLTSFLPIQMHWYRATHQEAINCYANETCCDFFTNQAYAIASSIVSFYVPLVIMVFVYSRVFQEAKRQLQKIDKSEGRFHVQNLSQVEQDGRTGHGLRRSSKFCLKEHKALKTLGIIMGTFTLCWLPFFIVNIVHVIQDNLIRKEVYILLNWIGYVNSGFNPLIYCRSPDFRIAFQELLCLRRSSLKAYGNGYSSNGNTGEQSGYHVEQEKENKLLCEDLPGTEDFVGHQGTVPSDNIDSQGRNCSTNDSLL
Procedure, shortened: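 Compound series up to 46 microM applied to beta2-AR/beta-arrestin Tango cells, 18 hr, 37 degrees C, 5% CO2. Read-out: tTA-driven luciferase luminescence, converted to %Activity; concentration-response curves assigned curve classes.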

[11] = Quantitative high throughput screen for delayed death inhibitors of the malarial parasite plastid, 96 hour incubation (AID 488745);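 note: luciferase-expressing P. falciparum in erythrocytes at 2% hematocrit and 0.1% parasitemia; series mostly up to about 29 µM; nearly all actives have a fitted effect of over 70% in size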
Procedure, shortened: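 Readout is firefly luciferase luminescence from an integrated reporter in P. falciparum; lower signal marks inhibited growth. Cultures at 2% hematocrit and 0.1% parasitemia were treated with compound across two generations (96 h, 37 C, 5% CO2).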

[12] = Quantitative high throughput screen for delayed death inhibitors of the malarial parasite plastid, 48 hour incubation (AID 488752); note: nearly all actives have a fitted effect of over 65% in size
Procedure, shortened: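 First, compound was pinned into RPMI 1640 medium containing 0.5% Albumax. Next, reporter-parasite-infected erythrocytes were added to 2% hematocrit and 0.1% parasitemia. After 48 h at 37 C under 5% CO2, luciferase detection reagent was added and luminescence read.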

[13] = molecular target: Thioredoxin reductase 1, cytoplasmic (Rattus norvegicus) (UniProt O89049); test: qHTS Assay for Substrates of Mammalian Selenoprotein Thioredoxin Reductase 1 (TrxR1) (AID 488772);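 note: series mostly up to about 57 µM; a drop in NADPH fluorescence below the no-compound background marks a TrxR1 substrate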
Chain of Thioredoxin reductase 1, cytoplasmic (Rattus norvegicus) (O89049 whole entry, looked up): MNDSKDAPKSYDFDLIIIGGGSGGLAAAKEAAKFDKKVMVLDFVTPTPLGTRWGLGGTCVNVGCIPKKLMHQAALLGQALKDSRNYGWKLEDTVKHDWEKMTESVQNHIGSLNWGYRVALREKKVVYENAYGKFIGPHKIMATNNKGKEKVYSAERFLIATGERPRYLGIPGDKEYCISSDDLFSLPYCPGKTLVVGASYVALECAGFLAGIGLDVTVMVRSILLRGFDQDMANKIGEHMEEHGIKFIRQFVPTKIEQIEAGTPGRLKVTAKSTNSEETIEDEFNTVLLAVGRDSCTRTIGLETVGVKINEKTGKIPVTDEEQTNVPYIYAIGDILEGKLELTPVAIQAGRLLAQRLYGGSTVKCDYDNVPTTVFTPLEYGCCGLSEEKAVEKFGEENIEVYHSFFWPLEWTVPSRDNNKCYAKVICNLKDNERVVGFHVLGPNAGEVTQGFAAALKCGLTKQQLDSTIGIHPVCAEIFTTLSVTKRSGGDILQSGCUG
Procedure, shortened: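 In this dual-purpose format, potential substrates are identified from the first fluorescence read after selenite addition, not from the 8-minute delta. Rat enzyme is preincubated with NADPH and then with compound at ~22 deg C.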

[14] = molecular target: Thioredoxin reductase 1, cytoplasmic (Rattus norvegicus) (UniProt O89049); test: qHTS Assay for Inhibitors of Mammalian Selenoprotein Thioredoxin Reductase 1 (TrxR1) (AID 488773); conditions: Potency: inhibition;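 note: drop in NADPH fluorescence over an 8 min run after selenite addition; series mostly up to about 57 µM; nearly all actives have a fitted effect of over 40% in size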
Procedure, shortened: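 Inhibition is scored from the loss of NADPH fluorescence between first and last reads of an 8-min kinetic run. Selenite (400 uM) was the substrate, added after 15 min compound preincubation at room temperature.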

[15] = molecular target: Flap endonuclease 1 (Homo sapiens) (UniProt P39748); test: qHTS Validation Assay for the Inhibitors of Human Flap endonuclease 1 (FEN1) (AID 488816); note: potency is the fitted concentration of half-maximal effect
Chain of Flap endonuclease 1 (Homo sapiens) (P39748 whole entry, looked up): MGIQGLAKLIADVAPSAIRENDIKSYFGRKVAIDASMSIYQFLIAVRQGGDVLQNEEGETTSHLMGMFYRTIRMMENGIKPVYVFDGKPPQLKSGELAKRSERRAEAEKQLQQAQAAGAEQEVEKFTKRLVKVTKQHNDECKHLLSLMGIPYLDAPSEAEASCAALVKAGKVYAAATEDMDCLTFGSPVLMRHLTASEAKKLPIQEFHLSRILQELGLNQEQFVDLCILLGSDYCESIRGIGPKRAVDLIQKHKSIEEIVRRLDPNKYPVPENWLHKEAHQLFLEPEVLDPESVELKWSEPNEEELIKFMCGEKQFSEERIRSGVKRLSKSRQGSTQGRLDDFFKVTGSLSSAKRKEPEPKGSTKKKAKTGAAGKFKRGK
Procedure, shortened: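 Enzyme reagent 10 nM; cpds pinned; 15 min RT preinc.; substrate 50 nM final; reads t=0 and 15 min; no-enzyme buffer wells as neg. control; normalized data, 4-parameter Hill fit.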

[16] = molecular target: Chromobox protein homolog 1 (Homo sapiens) (UniProt P83916); test: qHTS Validation Assay for Inhibitors of HP1-beta Chromodomain Interactions with Methylated Histone Tails (AID 488953); note: nearly all actives have a fitted effect of over 50% in size; note: potency is the fitted concentration of half-maximal effect
Chain of Chromobox protein homolog 1 (Homo sapiens) (P83916 whole entry, looked up): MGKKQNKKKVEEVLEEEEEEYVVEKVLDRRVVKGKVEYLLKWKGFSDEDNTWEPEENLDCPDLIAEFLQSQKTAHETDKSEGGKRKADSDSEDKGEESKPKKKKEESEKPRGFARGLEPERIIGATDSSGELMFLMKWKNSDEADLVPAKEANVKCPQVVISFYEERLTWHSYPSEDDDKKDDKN
Procedure, shortened: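 Disruption of preformed HP1-beta:H3K9me3 peptide complexes (both 50 nM, PBS pH 7.4 with 0.01% Tween-20) is measured by AlphaScreen after 30 min compound exposure at room temperature, using streptavidin donor and nickel chelate acceptor beads at 10 ug/mL final.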

[17] = molecular target: Methanococcus maripaludis chaperonin (MmCpn) (UniProt Q6LX38); test: High-Throughput Screening for Modulators of Cytosolic Chaperonin Activity: MmCpn Primary Screen (AID 488978);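 note: 50 nM MmCpn enzyme hydrolysing 30 µM ATP at 37 °C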
Chain of Methanococcus maripaludis chaperonin (MmCpn) (Q6LX38 1-543): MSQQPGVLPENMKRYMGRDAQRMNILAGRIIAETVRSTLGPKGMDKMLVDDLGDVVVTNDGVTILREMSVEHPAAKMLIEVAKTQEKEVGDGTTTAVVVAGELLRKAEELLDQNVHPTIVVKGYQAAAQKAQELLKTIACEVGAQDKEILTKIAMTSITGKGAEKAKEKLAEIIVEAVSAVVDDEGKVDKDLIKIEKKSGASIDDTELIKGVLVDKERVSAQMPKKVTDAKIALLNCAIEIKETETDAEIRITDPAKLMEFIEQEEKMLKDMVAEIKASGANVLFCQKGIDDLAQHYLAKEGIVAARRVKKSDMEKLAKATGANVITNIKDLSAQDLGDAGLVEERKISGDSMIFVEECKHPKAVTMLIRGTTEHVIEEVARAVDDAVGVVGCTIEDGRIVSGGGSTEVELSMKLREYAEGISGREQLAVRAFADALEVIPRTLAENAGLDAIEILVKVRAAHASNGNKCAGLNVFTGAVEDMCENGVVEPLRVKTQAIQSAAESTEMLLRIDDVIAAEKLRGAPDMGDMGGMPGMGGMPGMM
Procedure, shortened: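 Steps: chaperonin 50 nM final; add compound, 5 min RT; start with ATP, 30 uM final; hold 10 min at 37C; add ADP Transcreener HTRF reagent, 5 min; read ex 320, em 590 and 665 nm.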

[18] = molecular target: ATP-dependent 6-phosphofructokinase (Trypanosoma brucei brucei) (UniProt O15648); test: qHTS Validation Assay to Find Inhibitors of T. brucei phosphofructokinase (AID 485368)
Chain of ATP-dependent 6-phosphofructokinase (Trypanosoma brucei brucei) (O15648 whole entry, looked up): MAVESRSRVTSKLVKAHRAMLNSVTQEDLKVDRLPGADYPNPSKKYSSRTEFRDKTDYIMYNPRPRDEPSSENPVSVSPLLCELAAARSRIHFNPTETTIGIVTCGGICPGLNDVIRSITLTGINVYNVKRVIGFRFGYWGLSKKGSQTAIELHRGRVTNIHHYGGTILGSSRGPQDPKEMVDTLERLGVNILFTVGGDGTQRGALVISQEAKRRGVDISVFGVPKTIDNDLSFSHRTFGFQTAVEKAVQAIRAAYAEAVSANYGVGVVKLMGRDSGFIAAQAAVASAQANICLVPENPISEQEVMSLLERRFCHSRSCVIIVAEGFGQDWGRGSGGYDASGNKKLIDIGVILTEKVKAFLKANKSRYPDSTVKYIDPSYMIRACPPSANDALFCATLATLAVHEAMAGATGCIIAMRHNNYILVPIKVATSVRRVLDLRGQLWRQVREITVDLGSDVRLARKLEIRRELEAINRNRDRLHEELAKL
Procedure, shortened: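 qHTS format, up to 57 uM. PFK 1.25 nM; F6P 0.5 mM; ATP 0.1 mM; 5 mM MgCl2, 0.01% Tween20, 0.1% BSA; 0.1 M TEA pH 8.0; 45 min RT; ADP-Glo readout; no-enzyme control = full inhibition.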

[19] = molecular target: M-phase phosphoprotein 8 (Homo sapiens) (UniProt Q99549); test: qHTS Validation Assay for Inhibitors for MPP8 Chromodomain Interactions with Methylated Histone Tails (AID 488949); note: nearly all actives have a fitted effect of over 55% in size; note: potency is the fitted concentration of half-maximal effect
Chain of M-phase phosphoprotein 8 (Homo sapiens) (Q99549 whole entry, looked up): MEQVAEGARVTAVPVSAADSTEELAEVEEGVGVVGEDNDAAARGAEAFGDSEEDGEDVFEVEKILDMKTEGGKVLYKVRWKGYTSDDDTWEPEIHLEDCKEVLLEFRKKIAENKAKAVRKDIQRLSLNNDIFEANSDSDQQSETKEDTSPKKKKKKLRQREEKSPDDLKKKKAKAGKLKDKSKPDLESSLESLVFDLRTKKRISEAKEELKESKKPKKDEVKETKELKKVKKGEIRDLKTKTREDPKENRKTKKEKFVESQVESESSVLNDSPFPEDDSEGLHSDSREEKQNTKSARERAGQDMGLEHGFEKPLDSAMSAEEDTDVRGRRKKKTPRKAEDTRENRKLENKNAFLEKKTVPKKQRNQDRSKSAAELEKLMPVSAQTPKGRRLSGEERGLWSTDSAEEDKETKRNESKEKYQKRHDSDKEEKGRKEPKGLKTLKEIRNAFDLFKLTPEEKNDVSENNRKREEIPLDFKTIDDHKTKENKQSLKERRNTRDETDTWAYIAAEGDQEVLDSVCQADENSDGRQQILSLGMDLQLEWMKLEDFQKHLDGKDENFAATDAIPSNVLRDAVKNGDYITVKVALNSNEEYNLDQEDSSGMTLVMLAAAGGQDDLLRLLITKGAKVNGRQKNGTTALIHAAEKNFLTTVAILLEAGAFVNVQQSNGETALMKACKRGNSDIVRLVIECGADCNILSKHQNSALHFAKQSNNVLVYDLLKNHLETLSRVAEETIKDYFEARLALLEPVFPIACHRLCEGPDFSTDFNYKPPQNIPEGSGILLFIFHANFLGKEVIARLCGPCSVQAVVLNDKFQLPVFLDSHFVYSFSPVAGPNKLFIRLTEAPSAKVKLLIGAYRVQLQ
Procedure, shortened: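 50 nM MPP8 + 50 nM b-H3K9me3 peptide, PBS pH 7.4/0.01% Tween-20, 30 min RT; + cpd 30 min RT; + AlphaScreen donor/Ni-chelate acceptor beads 10 ug/mL final, 30 min dark; luminescence read.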

| SMILES | outcome [1] | Potency [2] | Potency [3] | Potency [4] | Potency [5] | Potency [6] | Potency [7] | outcome [8] | outcome [9] | outcome [10] | Potency [11] | Potency [12] | outcome [13] | Potency [14] | Potency [15] | Potency [16] | outcome [17] | Potency [18] | Potency [19] |
| --- | --- | --- | --- | --- | --- | --- | --- | --- | --- | --- | --- | --- | --- | --- | --- | --- | --- | --- | --- |
| O=[N+]([O-])c1cccc2c(Br)[nH]nc12 | inactive | inactive | inactive | inactive | inactive | inactive | inactive | inactive | inactive | inactive | inactive | inactive | inactive | inactive | inactive | inactive | inactive |  |  |
| N=C(N)SCCc1cnc[nH]1 | inactive | inactive | inactive | inactive | inactive | inactive | inactive | inactive | inactive | inactive | inactive | inactive | inactive | inactive |  |  | inactive | inactive | inactive |
| CC(=O)/C(C)=N/O | inactive | inactive | inactive | inactive | inactive | inactive | inactive | inactive | inactive | inactive | inactive | inactive | inactive | inactive | inactive | inactive | inactive | inactive |  |
| CC(C)C[C@H](NC(=O)[C@H](O)[C@H](N)Cc1ccccc1)C(=O)O | inactive | inactive | inactive | inactive | inactive | inactive | inactive | inactive | inactive | inactive | inactive | inactive |  | inactive | inactive | inactive | inactive | inactive | inactive |
| O=C(O)[C@H]1NCCC[C@H]1C(=O)O | inactive | inactive | inactive | inactive | inactive | inactive | inactive | inactive | inactive | inactive | inactive | inactive | inactive | inactive | inactive | inactive | inactive |  | inactive |
| CC(=O)NCCc1c[nH]c2ccc(O)cc12 | inactive | inactive | inactive | inactive | inactive | inactive | inactive | inactive | inactive | inactive | inactive |  | inactive | inactive | inactive |  | inactive | inactive | inactive |
| CC1CCN(CC[C@H]2CCCN2S(=O)(=O)c2cccc(O)c2)CC1 | inactive | inactive | inactive | inactive | inactive | inactive | inactive | inactive | inactive | inactive | inactive | inactive | inactive |  | inactive |  | inactive |  | inactive |
| NC(N)=NC(N)=Nc1ccccc1 | inactive | inactive | inactive | inactive | inactive | inactive | inactive | inactive | inactive |  | inactive |  | inactive | inactive | inactive |  | inactive |  | inactive |
| NCC(O)c1ccc(O)c(O)c1 (stereo not given) | inactive | inactive | inactive | inactive | inactive | inactive | inactive | inactive | inactive |  | inactive | inactive | inactive |  | 2.99 µM (active) |  | inactive |  | 22.4 µM (active) and inactive |
| Nc1ccc(-c2ccc3ccccc3n2)cc1 | inactive | inactive | inactive | inactive | 12.6 µM (active) | inactive | inactive | inactive | inactive | inactive |  |  | inactive | inactive | inactive |  | inactive |  | inactive |
| Cn1cc(C(F)(F)F)nc1-c1ccc(OCC(O)CNCCOc2ccc(O)c(C(N)=O)c2)cc1 (stereo not given) | inactive | inactive | inactive | inactive | inactive | inactive | inactive | inactive | inactive |  |  |  | inactive |  | inactive | inactive | inactive |  | inactive |
| Oc1cc2c(cc1O)C(c1ccccc1)CNCC2 (stereo not given) | inactive | inactive | inactive | inactive | inactive | inactive | inactive | inactive | inactive | inactive | inactive |  |  | inactive | inactive |  | inactive |  |  |
| Cn1c(=O)c2c(nc(/C=C/c3cccc(Cl)c3)n2C)n(C)c1=O | inactive | inactive | inactive | inactive | inactive | inactive | inactive | inactive |  | inactive | inactive |  | inactive | inactive |  | inactive | inactive | inactive | inactive |
| NC(=O)c1cc[n+](CC2=C(C(=O)O)N3C(=O)[C@@H](NC(=O)[C@@H](c4ccccc4)S(=O)(=O)[O-])[C@H]3SC2)cc1 | inactive | inactive | inactive | inactive | inactive | inactive | inactive | inactive | inactive | inactive |  |  | inactive |  | inactive |  | inactive |  | inactive |
| COc1cc(C(O)C(=O)O)ccc1O (stereo not given) | inactive | inactive | inactive | inactive | inactive | inactive | inactive | inactive | inactive | inactive | inactive |  | inactive | inactive | inactive |  | inactive |  | inactive |
| CCCn1c(=O)c2[nH]c(-c3ccc(S(=O)(=O)O)cc3)nc2n(CCC)c1=O | inactive | inactive | inactive | inactive | inactive | inactive | inactive | inactive |  | inactive | inactive |  |  | inactive |  | inactive | inactive | inactive | inactive |
| NC/C=C\C(=O)O | inactive | inactive | inactive | inactive | inactive | inactive | inactive | inactive | inactive |  | inactive |  | inactive |  |  | inactive | inactive | inactive | inactive |
| COc1cc(N)c(Cl)cc1C(=O)OCCN1CCCCC1 | inactive | inactive | inactive | inactive | inactive | inactive | inactive | inactive | inactive | inactive |  |  | inactive | inactive | inactive | 0.006 µM (active) | inactive |  |  |
